We go through 30 compounds from PubChem BioAssay (EPA / NIEHS).

SMILES strings stand for the structures. Records with an inconclusive call do not appear. Activity calls are given as the source filed them. How the source made its calls: active means hit-call score of the fitted dose curve at least 0.9, where 1 is the maximum; inconclusive means response in the unintended direction; inactive means score below 0.9.

Sequence of Cytochrome P450 3A4 (Homo sapiens) (P08684 whole entry, looked up): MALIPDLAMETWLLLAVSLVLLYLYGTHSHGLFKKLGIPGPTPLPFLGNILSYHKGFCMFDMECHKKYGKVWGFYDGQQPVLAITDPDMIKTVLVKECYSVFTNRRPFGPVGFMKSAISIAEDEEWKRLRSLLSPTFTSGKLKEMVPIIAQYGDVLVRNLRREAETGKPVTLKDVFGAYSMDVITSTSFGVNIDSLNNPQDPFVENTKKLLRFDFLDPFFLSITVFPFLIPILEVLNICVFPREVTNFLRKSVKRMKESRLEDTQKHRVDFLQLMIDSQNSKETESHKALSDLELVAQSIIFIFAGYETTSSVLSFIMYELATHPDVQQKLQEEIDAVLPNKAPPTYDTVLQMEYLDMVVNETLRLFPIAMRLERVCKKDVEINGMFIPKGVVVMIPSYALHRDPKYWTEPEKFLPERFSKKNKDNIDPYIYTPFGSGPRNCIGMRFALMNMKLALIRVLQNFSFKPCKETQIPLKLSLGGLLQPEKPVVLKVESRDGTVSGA

Read-out in the test: Cytochrome P450 3A4 (Homo sapiens) (UniProt P08684)
The experiment in a line: CLD_CYP3A4_48hr: CellzDirect (CLD) Gene Expression Assay for xenobiotic metabolism (CYP3A4) at 48 hours (AID 2283698). The procedure:
CLD_48hr is a cell-based, multiplexed-readout assay that uses hepatocyte, a human liver primary cell, with measurements taken at 48 hours after chemical dosing in a 96-well plate.CLD_CYP3A4_48hr is one of 16 assay component(s) measured or calculated from the CLD_48hr assay. It is designed to make measurements of mRNA induction, a form of inducible reporter, as detected with chemiluminescence signals by Quantitative Nuclease Protection Assay (qNPA) technology.Data from the assay component CLD_CYP3A4_48hr was analyzed at the endpoint, CLD_CYP3A4_48hr, in the positive analysis fitting direction relative to DMSO as the negative control and baseline of activity. Using a type of inducible reporter, gain-of-signal activity can be used to understand changes in the reporter gene as they relate to the gene CYP3A4. Furthermore, this assay endpoint can be referred to as a primary readout. To generalize the intended target to other relatable targets, this assay endpoint is annotated to the cyp intended target family, where subfamily is xenobiotic metabolism.
Human hepatocyte cultures were treated daily for two consecutive days with fresh dosing solutions containing appropriate concentrations of the 320 ToxCast chemicals (chemical identities were blinded to CellzDirect and other ToxCast collaborators), vehicle control (0.2% DMSO), and positive control inducers as summarized in Table 1. Due to the large number of treatment groups and chemicals examined, the ToxCast chemicals were divided into two groups (spanning two independent cultures of hepatocytes from separate donor preparations (Hu778: ToxCast plates 1 and 2; Hu776: ToxCast plates 3 and 4). Each preparation of human hepatocyte cultures was treated with respective vehicle control, medium only control, set of six positive controls/reference chemicals for the five hepatic receptor pathways, and a subset of eight of the ToxCast chemicals (indoxacarb, pyrithiobac-sodium, norflurazon, cyhalofop-butyl, methomyl, thiram, acetochlor, and propiconazole). These replicate data, coupled with internal replicates designed within the blinded ToxCast chemical library, provided additional data to evaluate interindividual differences between hepatocyte preparations and their potential impact on chemical profiles.Cell morphology and integrity were evaluated using phase-contrast microscopy as an indicator of hepatocyte cell health (Tyson & Green, 1987). Cultures for each treatment group (i.e., media, vehicle [0.2% DMSO], positive control inducers [multiple concentrations], and the ToxCast chemicals [multiple concentrations]) were observed and cell morphology was assessed relative to vehicle control cultures at each harvest time point (0, 6, 24, or 48 h). […] Images were evaluated at the conclusion of the study to assess changes in cell integrity and account for the effects of chemical exposure on uncharacteristic changes in concentration-dependent gene expression profiles. The results from these determinations of apparent cytotoxicity were annotated (yes/no) alongside the corresponding qNPA data for reference.At the conclusion of each treatment period, hepatocyte cultures (96-well) were washed with 1 volume of HBSS, lysed by addition of 25 ul ArrayPlate lysis buffer (HTG, Tucson, AZ), and 70 ul/well of Denaturation Oil, denatured by incubation at 95C for 10 min, and frozen at approximately -70C until analysis by nuclease protection assay (qNPA) (Roberts et al., 2007). For qNPA analysis, cell lysates were thawed at 50C for approximately 30 min, qNPA probes were added, and samples were incubated at 95C for 10 min to begin the detection process by denaturing the target RNA, dissociating the duplexes and secondary structure hybridization. At the conclusion of the hybridization period, S1 nuclease reagent was added to each sample to digest all nonprotected nucleotides at 50C for 60-90 min. […]
For the compound `COCCO`, the compound was called inactive. The AC50 is the concentration giving half of the maximal activity seen. For `CC(C)(C)[C@@H](O)[C@@H](Cc1ccc(Cl)cc1)n1cncn1`, the AC50 is 2.15 µM (active). Turning to `c1ccc(Nc2ccccc2)cc1`, the compound was called inactive. `CCCCC(CC)CN1C(=O)C2C3C=CC(C3)C2C1=O` (stereo not given): the AC50 was 20 µM (active). As to `CC1(C)C(C=C(Cl)Cl)C1C(=O)OCc1cccc(Oc2ccccc2)c1` (stereo not given), the result was inactive. Turning to `OB(O)O`, the compound was classed as inactive.

`Oc1ccc(C(c2ccc(O)cc2)C(Cl)(Cl)Cl)cc1`: the outcome was inactive.

With `CCNc1nc(N)nc(Cl)n1`, the compound was classed as inactive.

In the case of `CCSC(=O)N(CC(C)C)CC(C)C`, the result was inactive. With `CCCCOC(=O)C(C)Oc1ccc(Oc2ccc(C(F)(F)F)cn2)cc1` (stereo not given), the compound was classed as inactive. Turning to `CN(C)C(=O)Nc1ccc(Cl)c(Cl)c1`, the compound was called inactive. `COC(=O)c1cccc(C)c1S(=O)(=O)NC(=O)Nc1nc(OCC(F)(F)F)nc(N(C)C)n1`: the AC50 was 20 µM (active). With `Cc1nn(C)c(Oc2ccccc2)c1C=NOCc1ccc(C(=O)OC(C)(C)C)cc1`, the outcome was inactive. As for `CCOC(=O)[C@H](C)Oc1ccc(Oc2nc3ccc(Cl)cc3o2)cc1`, the result was inactive. The same measure, in the same setting: the entry for `CCCCCOC(=O)COc1cc(N2C(=O)C3=C(CCCC3)C2=O)c(F)cc1Cl` is “inactive”. For `COC(=O)CSc1cc(N=c2sc(=O)n3n2CCCC3)c(F)cc1Cl`, the AC50 is 4.08 µM (active). As to `C#CCOC(=O)[C@@H](C)Oc1ccc(Oc2ncc(Cl)cc2F)cc1`, the result was inactive. `CCC(C)OC(=O)N1CCCCC1CCO` (stereo not given): the result was inactive. As to `CCOC(=O)COc1cc(-n2ncc(C(F)(F)F)c(C)c2=O)c(F)cc1Cl`, the concentration at half-maximal activity (AC50) is 5.32 µM (active). As for `COc1c(Cl)ccc(Cl)c1C(=O)O`, the outcome was inactive. For the compound `CCN(Cc1c(F)cccc1Cl)c1c([N+](=O)[O-])cc(C(F)(F)F)cc1[N+](=O)[O-]`, the AC50 was 1.9 µM (active).

`CSC(=O)c1cccc2nnsc12`: the compound was classed as inactive.

Regarding `CCCN(CCC)C(=O)SCC`, the compound was called inactive.

Regarding `S=C([S-])NCCNC(=S)[S-].[Mn+2]`, the call was inactive. Turning to `CCOC(=O)NCCOc1ccc(Oc2ccccc2)cc1`, the outcome was inactive. Same read-out and setting: as for `O=C(O)C1(C(=O)Nc2ccc(Cl)cc2Cl)CC1`, the entry is “inactive”. Take `COC(=O)c1c(Cl)nn(C)c1S(=O)(=O)NC(=O)Nc1nc(OC)cc(OC)n1`: the AC50 was 6.72 µM (active).

As for `CCOC(=O)C(C)Oc1ccc(Oc2cnc3cc(Cl)ccc3n2)cc1` (stereo not given), the call was inactive. On to `CCCCOC(=O)[C@@H](C)Oc1ccc(Oc2ccc(C(F)(F)F)cn2)cc1`, for which the outcome was inactive. With `CCCN(CCC)c1c([N+](=O)[O-])cc(C(F)(F)F)c(N)c1[N+](=O)[O-]`, the AC50 was 7.62 µM (active).
